High-throughput results deposited in PubChem by Broad Institute.
In the library only some 3.4% were active in any assay of this set; here they are far more common.
HSF-1 act: increases HSF-1 driven luciferase reporter signal; NIH3T3-HGL HSF-1 luciferase reporter, MG132, 8 h; 100% = twice DMSO control signal; activation, % at 9 µM; hit rate 1.7% among 300,000; AID 504408;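 active = mean replicate activation of at least 50% with a set share of replicates each reaching 50%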;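 note: 0% = median of the neutral control wells and 100% = twice that signal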
HSF1 inh: HSF1 inhibition; NIH3T3-HGL HSE-luciferase, MG132-induced, luminescence 8 h; hits give low values; activity change, negative = inhibition, % at 7.5 µM (by protocol); hit rate 0.77% among 300,000;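 active = more than half of replicate wells show activity change below -50%, luminescence cut by over half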;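 note: luciferase reports HSF-1 transcriptional activity via heat shock element; 0% = median of DMSO wells and -100% = zero luminescence signal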
esBAF inh: SWI/SNF esBAF complex inhibition; reporter increase, % at 12.5 µM; AID 602393; mouse ES cells, Bmi1-luciferase knock-in reporter, 24 h; 100% = twice the neutral-well signal; hit rate 2% among 350,000; in the data active = activation above about 40%;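 note: 0% = median of the plate's neutral control wells and 100% = double that signal; a rise in the Bmi1 reporter signal indicates esBAF inhibition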
Vif imaging: HIV Vif inhibition | AID 602346 | HEK293T cells, Vif self-association by quenched fluorescence, imaging, 24 h | hit rate 0.35% among 340,000 | inhibition, % at 7.49 µM; in the data active = inhibition above about 50%, passing the limit was not always enough
* hit, by the source's call; ? = inconclusive; . = no result shown.

SMILES	HSF-1 act	HSF1 inh	esBAF inh	Vif imaging
CO[C@@H]1CN(C)C(=O)c2cc(NC(=O)Nc3ccccc3)ccc2OC[C@H](C)N(C(=O)CC2CC2)C[C@@H]1C	.	.	1	.
CCC(=O)Nc1ccc2c(c1)C(=O)N(C)[C@@H]1CC[C@H](CC(=O)N3CCc4ccccc4C3)O[C@H]1CO2	.	.	-1	.
O=C(C[C@H]1C[C@@H]2c3cc(NC(=O)NC4CCCCC4)ccc3O[C@@H]2[C@H](CO)O1)NCc1ccccc1	.	.	3	.
Cc1c(C(=O)Nc2ccc(Cl)cc2)c2ccccn2c1CCc1ccncc1	66*	37	28	-11
CCCCCCOc1ccc(/C(N)=N/O)cc1	35	23	75*	14
CCCCN(C)CCNC(=O)c1cc2c(-c3ccccc3F)nn(C)c2s1	-72	-63*	2	-8
Cc1ccc(-c2nnc(CCC(=O)N(C)Cc3nccs3)o2)s1	18	7	44*	1
COc1ccc(NC(=O)CN(C)S(=O)(=O)c2ccc(Br)s2)cc1OC	55*	26	0	-4
COc1ccc(CNC(=O)C[C@@H]2CC[C@@H](NC(=O)Nc3ccc4c(c3)OCO4)[C@H](CO)O2)cc1	.	.	-17	.
C/C=C/C=C/C(=O)Nc1nccs1	36	20	.	6
CCN(CC)CCN(C(=O)C1=COCCO1)c1nc2ccc(C)cc2s1	53*	24	-4	16
COc1cccc(-c2ncc3ccccc3c2COC(=O)N2CCCCC2)c1	.	.	2	-11
C[C@@H]1CN([C@@H](C)CO)C(=O)c2cc(-c3cccnc3)cnc2O[C@@H]1CN(C)C(=O)Cc1cccnc1	.	.	2	.
Cc1nn(-c2nc3ccccc3[nH]2)c(=O)c2ccccc12	-85	-81*	-86	-1
CCc1ccc(C(=O)Nc2cc(C)on2)o1	23	13	51*	3
O=C(COC(=O)C1CCC1)Nc1ccc(Oc2ccccc2)cc1	52*	15	5	3
CCNC(=O)C[C@@H]1CC[C@@H]2[C@@H](COc3ccc(NS(C)(=O)=O)cc3C(=O)N2C)O1	.	.	-1	.
CCCNC(=O)Nc1ccc2c(c1)C(=O)N(C)C[C@@H](OC)[C@H](C)CN(Cc1ccc(-c3ccccn3)cc1)[C@@H](C)CO2	.	.	4	.
CSc1nnc(NC(=O)c2cc3ccccc3oc2=O)s1	11	0	54*	13
S=C(Nc1ccccc1)Nc1ccc(Cl)cn1	78*	31	.	-2
COc1cccc(CN2[C@@H]3CN(C(=O)c4ccncc4)c4ccccc4[C@@H]3[C@@H]2CO)c1	.	.	1	.
CCc1cc2cc(C(=O)Nc3ccc(F)cc3)sc2s1	9	-3	32	0
CSc1ccc(CN(C)C(=O)c2cc(=O)c3ccccc3o2)cc1	1	0	9	13
CNC[C@@H]1Oc2ncc(-c3ccccc3F)cc2C(=O)N([C@H](C)CO)C[C@@H]1C	.	.	1	.
COc1ccc(CN(C)Cc2c(O)ccc3cc(Br)ccc23)cc1OC	114*	87	-9	-4
SMILES	HSF-1 act	HSF1 inh	esBAF inh	Vif imaging
C[C@H](CO)N1C[C@H](C)[C@H](CN(C)Cc2ccccc2)Oc2ncc(-c3ccccc3F)cc2C1=O	.	.	0	.
CC(C)c1cc2cc3ccc(=O)oc3cc2o1	28	11	52*	-5
CC(C)NC(=O)NC(=O)COc1ccc(Br)cc1Br	87*	70	.	13
COc1cccc(NC(=O)N(C)C[C@H]2Oc3ncc(C#Cc4ccncc4)cc3C(=O)N([C@H](C)CO)C[C@H]2C)c1	.	.	0	.
COc1cccc(C(=O)Nc2ccc3c(c2)OC[C@@H](C)N(CCc2ccccc2)C[C@@H](C)[C@H](OC)CN(C)C3=O)c1	.	.	64*	.
CC(C)NC(=O)N(C)C[C@@H]1Oc2cc(C#CCN(C)C)ccc2S(=O)(=O)N([C@H](C)CO)C[C@H]1C	.	.	0	.
CCCNC(=O)N1C[C@H](O)COC[C@H]2O[C@H](CC(=O)N3CCN(C)CC3)CC[C@@H]21	.	.	-5	.
O=C(NC(=S)Nc1cccc(Cl)c1N1CCCCC1)c1ccco1	13	-4	.	-7
Cn1cnc(S(=O)(=O)N[C@@H]2C=C[C@H](CC(=O)N3CCN(c4ccccc4)CC3)O[C@H]2CO)c1	.	.	-2	.
O=C(NC(=S)Nc1ccc(N2CCCCC2)cc1)c1ccc2c(c1)OCCO2	-66	-61*	.	-3
COc1cc(C(=O)OCC(=O)c2c[nH]c3ccccc23)ccc1OCC(=O)N1CCOCC1	10	3	9	-6
O=C(Nc1ccc2c(c1)CCC2)c1cnc(Cl)c(Cl)c1	58*	39	.	7
CO[C@H]1CN(C)C(=O)c2ccc(NS(=O)(=O)c3ccccc3)cc2OC[C@@H](C)N(C(=O)NC(C)C)C[C@H]1C	.	.	-4	.
COc1ccc(N(/N=C2\Sc3ccccc3C2=O)C(C)=O)cc1	60*	26	.	2
Fc1ccc(COc2ccc(-c3nnco3)cc2)c(Cl)c1	41	29	33	0
O=C(Nc1ccc(F)c(Cl)c1)c1csc([C@@H]2O[C@H](CO)[C@H](O)[C@H](O)[C@H]2O)n1	.	.	-5	-1
CC(=O)Nc1ccc2oc(-c3ccccc3Br)nc2c1	?	9	.	10
Cc1ccc(N2CCN(CCc3nc4cc(NC(=O)c5ccco5)ccc4n3C)CC2)cc1	69*	25	9	-8
C[C@@H]1CN([C@@H](C)CO)C(=O)Cc2cc(NC(=O)Nc3ccc(F)cc3)ccc2O[C@@H]1CN(C)C(=O)Nc1cccc2ccccc12	.	.	-4	.
Cc1cccc(C(=O)OCC(=O)c2c(C)[nH]c3ccccc23)c1O	.	.	73*	-18
COCCNC(=O)C[C@H]1CC[C@@H]2[C@@H](COc3ccc(NC(=O)c4cnccn4)cc3C(=O)N2C)O1	.	.	-1	.
Cc1ccc(NC(=S)NC(=O)C2CCC2)cc1C	-64	-59*	84*	2
Clc1cccc2sc(-c3nnc(-c4ccccc4)o3)c(Cl)c12	27	20	44*	19
COc1ccc(NC(=O)N(C)C[C@H]2Oc3ccc(NC(=O)Cc4ccccc4)cc3CC(=O)N([C@@H](C)CO)C[C@H]2C)cc1	.	.	9	.
COc1ccc(C(=O)N2CCCC(c3nc(-c4cccs4)no3)C2)cc1 (centres undefined)	59*	12	-4	2
Oc1ccc(-c2csc(NCc3ccco3)n2)cc1	2	2	49*	-8
CCOC(=O)C1=C(C)Nc2ncnn2C1c1ccc2c(c1)OCO2 (centres undefined)	51*	32	5	3
Cc1ccnc(Nc2nc(-c3ccc(O)cc3O)cs2)c1	1	-4	79*	-8
COc1ccc(-c2cc(C(F)(F)F)nc(S(=O)(=O)CCC(=O)N3CCOCC3)n2)cc1	106*	79	3	20
C[C@@H](NC(=O)C[C@@H]1CC[C@@H](NC(=O)C2CC2)[C@@H](CO)O1)c1ccccc1	.	.	-5	.
